Our source for the Potency and outcome values is PubChem BioAssay (Tox21).

The structures appear in SMILES notation. Inconclusive results are not listed. The source made the active and inactive calls. Unless noted, calls follow the shape of the dose curve; as a rule, active = well fitted curve in the direction sought with a large enough effect in the repeat runs; inconclusive = weak or mixed curves; inactive = no such curve, though single readings can be large; an effect the other way counts as inactive or inconclusive.

The nature of test [1]: qHTS assay to identify small molecule agonists of the vitamin D receptor (VDR) signaling pathway - cell viability counter screen (AID 743224). Also: series mostly up to about 63 µM; nearly all actives have a fitted effect of over 50% in size. Put shortly: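 Compounds were pin-transferred onto VDR-bla cells plated 4 h earlier; following 16 h incubation at 37C, cell viability was quantified by CellTiter-Glo luminescence after 30 min at room temperature.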
Test [2] in a line: qHTS assay to identify small molecule antagonists of the vitamin D receptor (VDR) signaling pathway - cell viability counter screen (AID 743225). Also: nearly all actives have a fitted effect of over 50% in size. The method in brief:
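Luminescent cell viability (CellTiter-Glo) in VDR-bla HEK 293T cells after 16 h compound exposure at 37C in the presence of 3 nM final 1-alpha,25-dihydroxy vitamin D3.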

A short description of test [3]: qHTS assay to identify small molecule agonists of the NFkB signaling pathway (AID 1159509; active = well fitted curve in the direction sought with a large enough effect in the signal ratio in the repeat runs, not every such curve was filed as active; the % refers to the signal ratio; also: series mostly up to about 61 µM). Put shortly: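 Readout: FRET fluorescence, 405 nm excitation, 460/530 nm emission; beta-lactamase expression disrupts FRET. Cells: ME-180 stably carrying NF-kB-driven bla reporter. Compound exposure 5 hr, 37 C, 5% CO2.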
(In general: Quantitative high-throughput screening tests each substance at several concentrations.)

The nature of test [4]: qHTS assay to identify small molecule agonists of the NFkB signaling pathway - cell viability counter screen (AID 1159515; calls by dose curve; also: series mostly up to about 61 µM; nearly all actives have a fitted effect of over 55% in size). The method in brief: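 Parallel cytotoxicity counter screen in ME-180 cells carrying an NFkB-response-element beta-lactamase reporter, 2,000 cells/well. Compound exposure lasted 5 hr at 37 C, 5% CO2. Cell viability was quantified by CellTiter-Glo luminescence.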

A short description of test [5]: qHTS assay to identify small molecule agonists of the endoplasmic reticulum stress response signaling pathway (AID 1159516; active = well fitted activation curve with a large enough effect in the signal ratio in the repeat runs, not every such curve was filed as active; the % refers to the signal ratio). The method in brief: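 Using a HeLa line with an ESRE-driven beta-lactamase gene, agonist activity was measured by FRET substrate fluorescence (460 and 530 nm emission) after cells were treated with compounds for 5 hr at 37 C and 5% CO2.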
Test [6] is described as follows: qHTS assay to identify small molecule agonists of the endoplasmic reticulum stress response signaling pathway - cell viability counter screen (AID 1159517; calls by dose curve;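 also: HeLa cells carrying an ER stress response element beta-lactamase reporter; series mostly up to about 61 µM; nearly all actives have a fitted effect of over 50% in size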). Put shortly:
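Cytotoxicity of test compounds toward ESRE-bla HeLa cells was assessed after 5 hr exposure. The luminescent CellTiter-Glo signal was measured 30 min after reagent addition.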

Test [7] in a line: qHTS assay to identify small molecule antagonists of the retinoid-related orphan receptor gamma (ROR-gamma) signaling pathway - cell viability counter screen (AID 1159520). Also: nearly all actives have a fitted effect of over 50% in size. Put shortly: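 Tet-on ROR gamma CHO cells (1,000/well) were plated 4 hr, given compounds in DMSO for 2 hr at 37 C, then induced with 1 uM final doxycycline for 16 hr. Viability was read as ATP by CellTiter-Glo luminescence after 30 min.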

In test [8] the target is Nuclear receptor ROR-gamma (Homo sapiens) (UniProt P51449). In words: qHTS assay to identify small molecule antagonists of the retinoid-related orphan receptor gamma (ROR-gamma) signaling pathway (AID 1159521). The method in brief: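 CHO cells expressing RORγ under a TET-on promoter, luciferase under RORE control. Dox 1 uM final, 16 h; compounds added 2 h prior. Luminescence decrease measured.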

Test [9] is described as follows: qHTS assay to identify small molecule agonists of the AP-1 signaling pathway - cell viability counter screen (AID 1159525; calls by dose curve; also: nearly all actives have a fitted effect of over 55% in size). The method in brief: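 Each titration point was normalised to DMSO and tetra n-octyl ammonium bromide controls. The read was Cell Titer Glo luminescence after 30 min at RT, following 5 h compound exposure of ME-180 AP-1-bla cells at 37 °C.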

A short description of test [10]: qHTS assay to identify small molecule agonists of the AP-1 signaling pathway (AID 1159526; calls by dose curve).
Test [11] addresses Retinoic acid receptor RXR-alpha (Homo sapiens) (UniProt P19793). As to the kind of experiment: qHTS assay to identify small molecule agonists of the RXR signaling pathway (AID 1159527; calls by dose curve; also: nearly all actives have a fitted effect of over 35% in size; also: potency is read from the fitted curve at half-maximal effect). Put shortly: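 Beta-lactamase reporter assay, agonist format. Engineered HEK 293T line, charcoal-stripped FBS at 2%, overnight (16 hr) exposure, fluorescence at 460 and 530 nm after 405 nm excitation.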

A short description of test [12]: qHTS assay to identify small molecule agonists of the RXR signaling pathway - cell viability counter screen (AID 1159529). Put shortly: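 Same-well viability check after the LiveBLAzer FRET read: CellTiter-Glo added, luminescence measured after 30 min at room temperature. Reporter HEK 293T cells had been treated with compounds for 16 hr following a 5 hr preincubation.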

Test [13] is described as follows: qHTS assay to identify small molecule antagonists of the retinoid acid receptor (RAR) signaling pathway - cell viability counter screen (AID 1159551). Also: nearly all actives have a fitted effect of over 35% in size. The method in brief: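 ATP-based viability, C3RL4 cells, 6 h at 37 C with 1 uM final retinol co-added after compound; luminescence read 30 min post CellTiter-Glo, RT.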
A short description of test [14]: qHTS assay to identify small molecule antagonists of the retinoic acid receptor (RAR) signaling pathway (AID 1159552; also: nearly all actives have a fitted effect of over 50% in size). The method in brief: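 Readout: luciferase luminescence, 30 min post-reagent at RT. Setup: C3RL4 RARE reporter cells, compounds plus retinol 1 uM final, 6 hr incubation at 37 C and 5% CO2.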
Test [15] is described as follows: qHTS assay to identify small molecule agonists of the estrogen related receptor (ERR) signaling pathway (AID 1224820). Put shortly:
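Luminescence readout (One-Glo, 30 min RT) from NTP-supplied ERR cell line exposed to compounds for 18 h at 37 C. Cells seeded 2,000 per well and pre-incubated 6 h before pin-tool compound transfer.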

In test [16] the test system is estrogen-related receptor alpha (ERRalpha) with PGC-1alpha coactivator, human. As to the kind of experiment: qHTS assay to identify small molecule antagonists of the estrogen related receptor signaling pathway with the pleiotropic PPARgamma coactivator (PGC) (AID 1224821; calls by dose curve). The method in brief:
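PGC/ERR reporter cells; 6 h pre-incubation 37 C/5% CO2; pin-tool compound in DMSO, 18 h 37 C; One-Glo added, 30 min RT; luminescence read. qHTS antagonist mode.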

Test [17] is described as follows: qHTS assay to identify small molecule agonists of the estrogen related receptor signaling pathway with the pleiotropic PPARgamma coactivator (PGC) (AID 1224823). The method in brief: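 Luminescence readout (One-Glo, 30 min RT) from PGC/ERR cell line treated 18 h at 37 C with pin-tool-delivered DMSO compound solutions; cells plated 6 h before dosing. Quantitative HTS format.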

A short description of test [18]: qHTS assay to identify small molecule antagonists of the estrogen related receptor (ERR) signaling pathway from Tox21 library - cell viability counter screen (AID 1224834). Also: nearly all actives have a fitted effect of over 30% in size. Also: potency is read from the fitted curve at half-maximal effect. The method in brief:
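Compounds in DMSO were pinned onto ERR cells that had been incubated for 6 h, and the plates were held at 37 C for 17.5 h. CellTiter-Fluor reagent was then added and fluorescence was measured after 30 min.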

The nature of test [19]: qHTS assay to identify small molecule agonists of the retinoic acid receptor (RAR) signaling pathway (AID 1159553). Put shortly:
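Quantitative high-throughput format: the Tox21 10K library was tested on C3RL4 RARE-luciferase cells for 6 hr at 37 C and 5% CO2, with luminescence measured after a 30 min room-temperature reagent step.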

Test [20] is described as follows: qHTS assay to identify small molecule antagonists of the estrogen related receptor (ERR) signaling pathway - cell viability counter screen (AID 1224818).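 Also: series mostly up to about 46 µM; viability measured after 17.5 h of compound exposure.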 The method in brief: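 Quantitative high-throughput viability counter screen in ERR cells. Compounds (DMSO) incubated 17.5 h at 37 C; read-out was CellTiter-Fluor fluorescence.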

Sequence of Retinoic acid receptor RXR-alpha (Homo sapiens) (P19793 whole entry, looked up): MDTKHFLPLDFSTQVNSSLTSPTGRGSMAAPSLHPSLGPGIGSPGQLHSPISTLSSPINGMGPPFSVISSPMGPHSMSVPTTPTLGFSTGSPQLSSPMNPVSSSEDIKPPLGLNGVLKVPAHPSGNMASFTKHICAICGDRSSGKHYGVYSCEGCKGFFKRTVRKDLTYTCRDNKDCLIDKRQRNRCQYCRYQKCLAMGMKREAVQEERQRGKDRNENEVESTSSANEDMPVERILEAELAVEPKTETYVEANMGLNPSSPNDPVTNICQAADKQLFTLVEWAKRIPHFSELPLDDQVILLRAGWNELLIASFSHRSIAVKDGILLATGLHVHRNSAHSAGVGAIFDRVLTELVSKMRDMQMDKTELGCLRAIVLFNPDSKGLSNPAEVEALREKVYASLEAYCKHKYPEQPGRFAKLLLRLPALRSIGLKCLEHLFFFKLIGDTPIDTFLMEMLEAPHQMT

For `COc1ccc2c(c1OC)C(=O)O[C@@H]2[C@H]1c2c(cc3c(c2OC)OCO3)CCN1C`, the Potency result in [1], in [6] and in [11] was “inactive” throughout. Besides, the call in test [2], in test [3], in test [4], in test [5], in [7] and in test [8] was inactive. Also, the molecule was called inactive in test [9], in test [10], in test [12], in test [13], in test [14] and in test [15]. Further, the molecule was classed as inactive in test [16] and in [17]. Further, the Potency in test [18] is 11.9 µM (active).

Take `NCCN1CCOCC1`: the Potency result in test [1], in [6], in [11], in test [19] and in [18] was “inactive” each time. In addition, the outcome in test [2], in [3], in test [4], in [5], in test [7] and in test [8] was inactive. Moreover, the outcome in test [9], in test [10], in test [12], in [13] and in [14] was inactive.

As for `OCCCCC(O)CO` (stereo unspecified), the Potency entry in test [1], in [6] and in test [19] was “inactive” in each case. The molecule was classed as inactive in test [2], in test [3], in [4], in [5], in [7] and in test [8]. The call in test [9], in test [10], in test [12] and in test [13] was inactive. The Potency in test [11] is 11.6 µM (active).

For the molecule `O=C(O)c1ccc(Cl)cc1Cl`, the Potency result in test [1], in [6], in test [11] and in [18] was “inactive” throughout. Besides, the outcome in test [2], in [3], in test [4], in test [5], in test [7] and in test [8] was inactive. Besides, the call in test [9], in test [10], in test [12], in test [13] and in test [14] was inactive.

With `CC(=O)Nc1cccc(C)c1`, the Potency entry in test [1], in [6], in test [11] and in test [19] was “inactive” throughout. Further, the outcome in [2], in test [3], in test [4], in [5], in test [7] and in [8] was inactive. Moreover, the call in test [9], in test [10], in test [12] and in [13] was inactive.

Take `CCCCNc1ccc(C(=O)OCCN(C)C)cc1`: the Potency result in test [1], in [6], in test [11] and in [18] was “inactive” in each case. In addition, the outcome in [2], in test [3], in test [4], in [5], in test [7] and in test [8] was inactive. Moreover, the molecule was classed as inactive in test [9], in test [10], in [12], in test [13] and in test [20].

Turning to `O=S(=O)(O)c1cc(O)c2ccc(Nc3ccccc3)cc2c1`, the Potency entry in test [1], in test [6] and in [11] was “inactive” each time. The result in [2], in test [3], in test [4], in test [5], in [7] and in [8] was inactive. The outcome in [9], in test [10], in test [12], in test [13] and in test [14] was inactive.

On to `O=C1c2cccc3c2[C@H](CCC3)CN1[C@@H]1CN2CCC1CC2`, for which the Potency entry in test [1], in test [6], in test [11] and in test [19] was “inactive” in each case. For the same molecule, the molecule was classed as inactive in test [2], in test [3], in [4], in test [5], in test [7] and in test [8]. The molecule was classed as inactive in test [9], in test [10], in test [12], in test [13] and in [14].
